Results on 40 compounds are retold here after the supplement of paper PMC7530171.

Counter-ions that a name gives are not always drawn. ± gives the standard deviation.

The experiment deals with THP-1 macrophages infected with Mycobacterium tuberculosis H37Rv. In words: intracellular M.tb growth inhibition relative to DMSO (0) and 4 uM bedaquiline (100); higher = stronger inhibition of intracellular bacterial growth. The note with it: 10 µM; 4 days. As for the experimental part: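 OICR kinase inhibitor library screened in duplicate at 10 uM against THP-1 macrophages (PMA-differentiated) infected with M. tuberculosis H37Rv-pTEC27 (tdTomato RFP), 4 days at 37 C. Rows with complete host cell loss (placeholder inhibition 0, cell loss 100) were removed.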
In the case of `COc1cc2c(cc1OC)-c1[nH]nc(Nc3cccc(F)c3)c1C2`, the “intracellular M.tb growth inhibition” value stood at 62.2 ± 12%.

As for `O=C1NC(=O)/C(=C/c2ccc3c(c2)OC(F)(F)O3)S1`, the “intracellular M.tb growth inhibition” value is 42.5 ± 35%.

Take `COc1cc(C[C@H]2C(=O)OC[C@@H]2Cc2ccc(OC)c(OC)c2)ccc1O` [Arctigenin]: the “intracellular M.tb growth inhibition” value came out at 46 ± 8.1%.

Regarding `C[C@@H]1CCN(C(=O)CC#N)C[C@@H]1N(C)c1ncnc2[nH]ccc12`, the “intracellular M.tb growth inhibition” value is -17.5 ± 21%.

Take `Cn1cc(C2=C(c3ccc(Cl)cc3Cl)C(=O)NC2=O)c2ccccc21`: the “intracellular M.tb growth inhibition” value was -108 ± 200%.

As to `COc1cc(OC2CCN(C)CC2)ccc1Nc1ncc2c(n1)n(C1CCCC1)c(=O)n2C`, the “intracellular M.tb growth inhibition” value is -17.7 ± 25%.

With `COc1cc2ncnc(Nc3ccc(F)c(Cl)c3)c2cc1OCCCN1CCOCC1` [Gefitinib], the “intracellular M.tb growth inhibition” value was 54.4 ± 28%.

As to `O=C(Nc1cccc(Cl)c1)Nc1ncc(CCNc2ncnc3ccsc23)s1`, the “intracellular M.tb growth inhibition” value is -53.6 ± 76%.

Regarding `CCn1c(-c2nonc2N)nc2c(C#CC(C)(C)O)ncc(OC[C@H]3CCCNC3)c21`, the “intracellular M.tb growth inhibition” value was -124 ± 170%.

As to `Nc1ncnc(Nc2ccc(OCc3ccccc3)c(Cl)c2)c1/C=N/OCCN1CCOCC1`, the “intracellular M.tb growth inhibition” value was 55.9 ± 12%.

For `FC(F)(F)c1ccc(/C=C/c2nc(COc3ccc(CCCCn4ccnn4)cc3)co2)cc1` [Mubritinib], the “intracellular M.tb growth inhibition” value is -50.5 ± 170%.

`CCN(CC)CCCCN1c2ccccc2Oc2ccc(Cl)cc21` [10-DEBC hydrochloride]: the “intracellular M.tb growth inhibition” value is 123 ± 1.9%.

Consider `N#Cc1c(NC(=O)c2cccc3ccccc23)sc2c1CCCC2`, for which the “intracellular M.tb growth inhibition” value was -226 ± 330%.

As to `COCC(=O)NC/C=C/c1ccc2ncnc(Nc3ccc(Oc4ccc(C)nc4)c(C)c3)c2c1`, the “intracellular M.tb growth inhibition” value amounted to 5.71 ± 95%.

`N#CC(=C(/N)Sc1ccccc1N)/C(C#N)=C(/N)Sc1ccccc1N`: the “intracellular M.tb growth inhibition” value amounted to 13.3 ± 58%.

As for `Cc1cc2c(F)c(Oc3ncnn4cc(OC[C@@H](C)O)c(C)c34)ccc2[nH]1` [Brivanib], the “intracellular M.tb growth inhibition” value was -66.6 ± 160%.

In the case of `Nc1cc(N)c(N)cc1N` [FAK Inhibitor 14], the “intracellular M.tb growth inhibition” value is 6.73 ± 56%.

Consider `CC(=O)c1ccc(N2CCOCC2)cc1O`, for which the “intracellular M.tb growth inhibition” value was -148 ± 170%.

On to `Cc1c[nH]c(/C=C2\C(=O)Nc3ccccc32)c1CCC(=O)O`, for which the “intracellular M.tb growth inhibition” value was found to be 27.3 ± 23%.

With `Oc1cccc(-c2nc(N3CCOCC3)c3sccc3n2)c1` [PI3-Kinase a Inhibitor 2], the “intracellular M.tb growth inhibition” value is -170 ± 240%.

`NC(=O)c1ccc(N(C(N)=O)c2c(F)cccc2F)nc1-c1ccc(F)cc1F`: the “intracellular M.tb growth inhibition” value is -1.77 ± 10%.

Consider `CC(C)n1nc(-c2cc3cc(O)ccc3[nH]2)c2c(N)ncnc21`, for which the “intracellular M.tb growth inhibition” value came out at 14.1 ± 20%.

Consider `COc1cc2/c(=N/c3ccc(Br)cc3F)nc[nH]c2cc1OCC1CCN(C)CC1` [Vandetanib], for which the “intracellular M.tb growth inhibition” value stood at 64.1 ± 6.5%.

`CC(C)c1cnn2c(NCc3ccccc3)cc(NCCCCCCN)nc12` [BS-181 hydrochloride]: the “intracellular M.tb growth inhibition” value was found to be 3.6 ± 5.1%.

Consider `CNC(=O)c1ccccc1Sc1ccc2c(/C=C/c3ccccn3)n[nH]c2c1` [Axitinib], for which the “intracellular M.tb growth inhibition” value is 33.9 ± 1.6%.

For `Cc1cc(C(C)Nc2ccccc2)c2nc(N3CCOCC3)cc(=O)n2c1` (stereo not given), the “intracellular M.tb growth inhibition” value was -38.7 ± 24%.

Take `O=C(NOCC1CC1)c1cc(Br)c(F)c(F)c1Nc1ccc(I)cc1Cl`: the “intracellular M.tb growth inhibition” value amounted to 59.8 ± 16%.

On to `O=[N+]([O-])c1ccc(-c2nc(-c3ccc(F)cc3)c(-c3ccncc3)[nH]2)cc1`, for which the “intracellular M.tb growth inhibition” value was found to be 36.6 ± 3.6%.

Turning to `Cc1cc(Nc2nc(N[C@@H](C)c3ncc(F)cn3)ncc2Cl)[nH]n1`, the “intracellular M.tb growth inhibition” value is -234 ± 120%.

With `NC(=O)Nc1cc(-c2cccc(F)c2)sc1C(=O)N[C@H]1CCCNC1`, the “intracellular M.tb growth inhibition” value is -218 ± 310%.

For `C[C@@H](Oc1cc(-c2cnn(C3CCNCC3)c2)cnc1N)c1c(Cl)ccc(F)c1Cl`, the “intracellular M.tb growth inhibition” value is -114 ± 120%.

Regarding `COc1cc2ncnc(-n3nc(-c4ccccn4)nc3N)c2cc1OC`, the “intracellular M.tb growth inhibition” value is -77 ± 180%.

Regarding `O=C(Nc1nc2ccccc2n1CCN1CCOCC1)c1cccc([N+](=O)[O-])c1` [IRAK-1/4 Inhibitor I], the “intracellular M.tb growth inhibition” value was 13.1 ± 7.2%.

`Cc1ccc(NC(=O)c2cccc(N(C)C)c2)cc1NC(=O)c1ccc(O)cc1`: the “intracellular M.tb growth inhibition” value worked out at 36 ± 37%.

Take `COc1cc2c(Nc3ccc(NC(=O)c4ccccc4)cc3)ncnc2cc1OCCCN1CCOCC1`: the “intracellular M.tb growth inhibition” value was -10.1 ± 48%.

With `C/C(=N\N=C(N)N)c1ccc(NC(=O)Nc2ccc(/C(C)=N/N=C(N)N)cc2)cc1`, the “intracellular M.tb growth inhibition” value was 63.3 ± 10%.

Consider `Cc1ccc(F)c(NC(=O)Nc2ccc(-c3cccc4[nH]nc(N)c34)cc2)c1`, for which the “intracellular M.tb growth inhibition” value was -14.6 ± 21%.

For the compound `O=S(=O)(c1cccc2cnccc12)N1CCCNCC1` [Fasudil HCl], the “intracellular M.tb growth inhibition” value is 6.96 ± 7.6%.

Consider `Cc1cc(Nc2cc(N3CCN(C)CC3)nc(Sc3ccc(NC(=O)C4CC4)cc3)n2)n[nH]1`, for which the “intracellular M.tb growth inhibition” value was -6.87 ± 4.6%.

Regarding `Cc1cn(-c2cc(NC(=O)c3ccc(C)c(Nc4nccc(-c5cccnc5)n4)c3)cc(C(F)(F)F)c2)cn1` [Nilotinib], the “intracellular M.tb growth inhibition” value is -5.88 ± 8.3%.
